The values that follow come from the supplement of paper PMC11006884.

Of roughly 6,500 targets only a part is listed; those with a hit were picked by preference. About 2% of all pairs of compound and target were hits.

Chain of UniProt P52597 (P52597 whole entry, looked up): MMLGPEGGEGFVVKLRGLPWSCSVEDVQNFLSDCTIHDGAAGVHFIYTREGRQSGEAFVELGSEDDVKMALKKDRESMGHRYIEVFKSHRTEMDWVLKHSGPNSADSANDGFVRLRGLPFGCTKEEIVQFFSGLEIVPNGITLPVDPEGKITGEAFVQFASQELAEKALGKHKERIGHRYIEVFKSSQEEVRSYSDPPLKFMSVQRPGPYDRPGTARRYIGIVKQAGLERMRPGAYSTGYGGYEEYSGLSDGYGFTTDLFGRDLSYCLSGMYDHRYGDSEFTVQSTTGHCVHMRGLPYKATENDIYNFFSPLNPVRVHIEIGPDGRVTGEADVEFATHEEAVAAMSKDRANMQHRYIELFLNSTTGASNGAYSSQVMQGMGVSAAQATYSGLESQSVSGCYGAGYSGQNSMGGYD
Chain of UniProt P22234 (P22234 whole entry, looked up): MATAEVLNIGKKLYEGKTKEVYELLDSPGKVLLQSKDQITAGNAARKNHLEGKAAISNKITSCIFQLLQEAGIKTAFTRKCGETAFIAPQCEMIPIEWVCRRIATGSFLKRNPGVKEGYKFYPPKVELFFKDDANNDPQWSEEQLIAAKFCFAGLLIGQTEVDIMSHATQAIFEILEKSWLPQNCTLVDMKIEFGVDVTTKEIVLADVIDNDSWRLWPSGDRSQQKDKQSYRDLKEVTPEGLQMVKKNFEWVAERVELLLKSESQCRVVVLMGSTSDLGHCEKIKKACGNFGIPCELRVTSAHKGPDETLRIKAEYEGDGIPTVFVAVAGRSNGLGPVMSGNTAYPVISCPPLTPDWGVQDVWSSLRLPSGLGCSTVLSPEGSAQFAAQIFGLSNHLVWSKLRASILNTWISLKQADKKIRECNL
Chain of UniProt P23246 (P23246 whole entry): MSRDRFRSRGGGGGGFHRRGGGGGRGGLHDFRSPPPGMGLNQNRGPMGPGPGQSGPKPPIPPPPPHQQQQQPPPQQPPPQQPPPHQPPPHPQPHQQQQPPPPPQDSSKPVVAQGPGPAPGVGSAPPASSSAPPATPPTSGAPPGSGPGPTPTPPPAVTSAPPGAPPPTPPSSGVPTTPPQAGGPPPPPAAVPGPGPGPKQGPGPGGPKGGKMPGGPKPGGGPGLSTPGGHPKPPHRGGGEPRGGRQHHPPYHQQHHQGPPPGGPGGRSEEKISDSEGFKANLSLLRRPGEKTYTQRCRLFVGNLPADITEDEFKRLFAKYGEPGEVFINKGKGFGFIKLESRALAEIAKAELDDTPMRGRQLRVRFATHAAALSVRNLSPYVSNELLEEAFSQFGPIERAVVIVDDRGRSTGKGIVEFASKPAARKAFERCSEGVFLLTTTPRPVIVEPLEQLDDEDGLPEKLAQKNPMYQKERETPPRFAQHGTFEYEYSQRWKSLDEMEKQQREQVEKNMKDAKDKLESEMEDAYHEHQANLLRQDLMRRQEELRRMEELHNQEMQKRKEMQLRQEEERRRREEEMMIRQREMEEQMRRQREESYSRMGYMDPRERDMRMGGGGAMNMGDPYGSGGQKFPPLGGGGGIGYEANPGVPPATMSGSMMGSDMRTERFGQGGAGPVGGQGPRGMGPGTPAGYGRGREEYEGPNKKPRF
Chain of UniProt P10809 (P10809 whole entry, looked up): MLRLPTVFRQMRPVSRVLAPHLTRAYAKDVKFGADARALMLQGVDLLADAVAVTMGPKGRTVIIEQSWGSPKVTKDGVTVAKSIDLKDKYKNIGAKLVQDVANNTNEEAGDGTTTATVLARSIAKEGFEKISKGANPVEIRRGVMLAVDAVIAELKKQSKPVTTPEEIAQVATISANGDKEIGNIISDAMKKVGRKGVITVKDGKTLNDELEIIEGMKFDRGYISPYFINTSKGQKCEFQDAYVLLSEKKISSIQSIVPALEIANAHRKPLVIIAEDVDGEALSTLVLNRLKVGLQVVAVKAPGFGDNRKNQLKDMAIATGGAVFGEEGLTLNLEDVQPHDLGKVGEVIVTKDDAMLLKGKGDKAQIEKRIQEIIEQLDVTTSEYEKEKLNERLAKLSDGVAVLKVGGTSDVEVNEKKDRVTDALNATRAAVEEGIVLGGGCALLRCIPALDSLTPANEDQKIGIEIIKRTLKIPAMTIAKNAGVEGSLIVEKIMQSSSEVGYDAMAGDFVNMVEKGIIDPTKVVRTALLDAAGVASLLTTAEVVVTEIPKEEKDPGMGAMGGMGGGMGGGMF
Chain of UniProt P42765 (P42765 whole entry, looked up): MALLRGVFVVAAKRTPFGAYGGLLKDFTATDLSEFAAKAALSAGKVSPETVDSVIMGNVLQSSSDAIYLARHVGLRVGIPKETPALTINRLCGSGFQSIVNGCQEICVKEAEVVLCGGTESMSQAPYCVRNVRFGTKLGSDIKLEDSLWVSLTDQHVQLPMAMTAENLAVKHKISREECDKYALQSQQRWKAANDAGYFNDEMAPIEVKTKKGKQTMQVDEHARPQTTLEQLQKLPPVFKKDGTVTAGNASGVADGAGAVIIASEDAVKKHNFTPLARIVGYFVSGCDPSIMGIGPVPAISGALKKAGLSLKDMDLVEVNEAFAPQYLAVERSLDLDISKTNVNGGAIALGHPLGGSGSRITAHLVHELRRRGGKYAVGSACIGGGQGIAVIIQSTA
Chain of UniProt P31948 (P31948 whole entry, looked up): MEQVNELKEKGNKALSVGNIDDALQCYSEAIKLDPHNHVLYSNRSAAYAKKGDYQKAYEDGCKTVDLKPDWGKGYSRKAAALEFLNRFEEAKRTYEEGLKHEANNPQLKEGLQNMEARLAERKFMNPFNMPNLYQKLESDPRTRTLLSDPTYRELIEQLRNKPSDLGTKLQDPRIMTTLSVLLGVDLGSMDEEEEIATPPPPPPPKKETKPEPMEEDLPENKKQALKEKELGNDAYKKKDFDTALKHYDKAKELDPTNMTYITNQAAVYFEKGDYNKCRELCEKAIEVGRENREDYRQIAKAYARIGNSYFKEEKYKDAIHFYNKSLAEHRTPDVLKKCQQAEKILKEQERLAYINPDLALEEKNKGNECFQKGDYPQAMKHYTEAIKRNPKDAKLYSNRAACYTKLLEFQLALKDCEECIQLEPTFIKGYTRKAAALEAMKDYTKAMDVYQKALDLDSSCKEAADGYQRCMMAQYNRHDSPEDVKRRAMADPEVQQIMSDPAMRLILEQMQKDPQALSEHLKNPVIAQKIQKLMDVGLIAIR
Chain of UniProt P13807 (P13807 whole entry, looked up): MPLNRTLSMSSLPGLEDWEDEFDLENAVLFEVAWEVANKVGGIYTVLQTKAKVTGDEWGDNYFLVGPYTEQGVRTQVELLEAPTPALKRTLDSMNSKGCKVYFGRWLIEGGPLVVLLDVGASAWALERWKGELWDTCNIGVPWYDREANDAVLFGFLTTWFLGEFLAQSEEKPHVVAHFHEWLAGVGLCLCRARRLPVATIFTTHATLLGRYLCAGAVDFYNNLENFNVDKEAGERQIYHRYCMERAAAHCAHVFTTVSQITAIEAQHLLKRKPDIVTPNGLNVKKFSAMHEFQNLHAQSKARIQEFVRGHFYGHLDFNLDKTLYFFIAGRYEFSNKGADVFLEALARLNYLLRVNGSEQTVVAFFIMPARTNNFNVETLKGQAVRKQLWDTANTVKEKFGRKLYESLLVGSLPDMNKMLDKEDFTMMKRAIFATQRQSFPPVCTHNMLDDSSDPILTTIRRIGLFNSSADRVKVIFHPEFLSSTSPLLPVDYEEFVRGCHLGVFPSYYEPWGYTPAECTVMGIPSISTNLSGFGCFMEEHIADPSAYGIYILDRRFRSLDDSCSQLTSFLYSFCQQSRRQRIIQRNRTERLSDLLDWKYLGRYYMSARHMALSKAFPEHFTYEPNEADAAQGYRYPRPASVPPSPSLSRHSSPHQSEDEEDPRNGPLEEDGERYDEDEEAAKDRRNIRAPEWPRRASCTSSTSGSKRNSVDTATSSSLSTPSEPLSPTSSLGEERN
Chain of UniProt P08047 (P08047 whole entry, looked up): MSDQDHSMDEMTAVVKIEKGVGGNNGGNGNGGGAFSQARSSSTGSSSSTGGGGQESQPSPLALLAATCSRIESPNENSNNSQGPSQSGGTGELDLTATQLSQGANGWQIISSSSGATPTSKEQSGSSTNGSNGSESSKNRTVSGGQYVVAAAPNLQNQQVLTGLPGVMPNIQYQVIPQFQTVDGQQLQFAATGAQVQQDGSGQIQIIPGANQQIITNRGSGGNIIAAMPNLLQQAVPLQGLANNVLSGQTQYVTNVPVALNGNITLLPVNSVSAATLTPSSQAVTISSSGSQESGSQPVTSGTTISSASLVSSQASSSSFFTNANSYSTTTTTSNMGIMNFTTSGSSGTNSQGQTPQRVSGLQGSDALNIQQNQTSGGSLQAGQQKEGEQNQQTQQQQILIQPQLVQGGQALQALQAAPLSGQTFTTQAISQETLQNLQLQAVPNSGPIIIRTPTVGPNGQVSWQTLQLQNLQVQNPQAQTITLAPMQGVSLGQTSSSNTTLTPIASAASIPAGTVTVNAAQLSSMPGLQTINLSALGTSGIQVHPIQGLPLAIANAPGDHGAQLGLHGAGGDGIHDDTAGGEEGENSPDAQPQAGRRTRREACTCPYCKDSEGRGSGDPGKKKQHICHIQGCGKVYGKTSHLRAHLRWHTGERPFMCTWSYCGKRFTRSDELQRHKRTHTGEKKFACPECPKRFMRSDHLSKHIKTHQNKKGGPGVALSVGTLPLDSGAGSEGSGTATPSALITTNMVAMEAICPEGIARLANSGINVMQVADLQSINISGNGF
Chain of UniProt P13995 (P13995 whole entry, looked up): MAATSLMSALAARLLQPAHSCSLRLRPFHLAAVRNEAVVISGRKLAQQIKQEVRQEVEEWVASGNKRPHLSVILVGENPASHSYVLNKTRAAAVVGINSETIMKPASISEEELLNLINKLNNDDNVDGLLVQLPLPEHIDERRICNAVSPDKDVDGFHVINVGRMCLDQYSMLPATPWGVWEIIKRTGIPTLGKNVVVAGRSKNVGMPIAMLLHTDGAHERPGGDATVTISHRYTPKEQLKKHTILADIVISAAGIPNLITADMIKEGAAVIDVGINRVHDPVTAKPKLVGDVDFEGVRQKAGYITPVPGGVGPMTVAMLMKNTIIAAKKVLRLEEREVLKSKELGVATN

Compound in this experiment: COC(=O)C#Cc1ccccc1 [methyl 3-phenylpropiolate]
The experiment can be described thus: log2 ratio of iodoacetamide-alkyne labeling of the cysteine site, DMSO over compound (competition); higher = stronger covalent engagement of the cysteine by the compound, active = 1 or more. To be noted: 500 µM; treatment time 1 h; system: HEK293T cell lysate. A digest of the protocol:
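Three replicates, each with duplicate channels, were prepared from HEK293T lysate (2 mg/mL) treated with vehicle or electrophile at 500 µM for 1 h at ambient temperature. Iodoacetamide alkyne was then applied for 1 h, and samples were clicked to sCIP-TMT reagents, pooled, trypsin-digested overnight at 37 °C, enriched on streptavidin, acid-eluted and analysed on Orbitrap Eclipse LC-MS/MS with FAIMS, with FragPipe quantification. The log2 competition ratio per cysteine is the mean control-channel divided by the mean compound-channel reporter intensity. Cysteines quantified in only one replicate were left out.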
In the case of MBD3 C172 (UniProt O95983), the “log2 ratio of iodoacetamide-alkyne labeling” value (“log2 ratio” below) is 0.114 (inactive).

Consider PML C338 (UniProt P29590), for which the “log2 ratio” value is 0.413 (inactive).

Consider SFPQ C297 (UniProt P23246), for which the “log2 ratio” value is -0.122 (inactive).

As for PYGB C326 (UniProt P11216), the “log2 ratio” value is 0.332 (inactive).

For the target MFN2 C348 (UniProt O95140), the “log2 ratio” value is -0.0549 (inactive).

Turning to CAPN2 C301 (UniProt P17655), the “log2 ratio” value is 2.17 (active).

As to DNAJB1 C267 (UniProt P25685), the “log2 ratio” value was 0.268 (inactive).

STIP1 C339 (UniProt P31948): the “log2 ratio” value was 0.0728 (inactive).

As for LDHB C294 (UniProt P07195), the “log2 ratio” value is -0.0731 (inactive).

For ACAA2 C116 (UniProt P42765), the “log2 ratio” value was 1.22 (active).

Consider RANBP2 C581 (UniProt P49792), for which the “log2 ratio” value was 0.41 (inactive).

For HSPD1 C442 (UniProt P10809), the “log2 ratio” value was 1.2 (active).

Regarding DSP C3 (UniProt P15924), the “log2 ratio” value was 1.14 (active).

As to ATIC C363 (UniProt P31939), the “log2 ratio” value was 0.3 (inactive).

In the case of FASN C1548 (UniProt P49327), the “log2 ratio” value is -0.00359 (inactive).

For the target LRPPRC C208 (UniProt P42704), the “log2 ratio” value was 0.123 (inactive).

For RPL9 C134 (UniProt P32969), the “log2 ratio” value was 0.0357 (inactive).

Turning to FECH C395 (UniProt P22830), the “log2 ratio” value was 0.372 (inactive).

For the target FASN C1186 (UniProt P49327), the “log2 ratio” value was -0.0549 (inactive).

In the case of UniProt P49840_C398, the “log2 ratio” value is 0.241 (inactive).

For PAICS C81 (UniProt P22234), the “log2 ratio” value is 0.248 (inactive).

On to DNMT1 C1226 (UniProt P26358), for which the “log2 ratio” value is -0.0963 (inactive).

For the target MBD4 C268 (UniProt O95243), the “log2 ratio” value is 1.12 (active).

For MPG C56 (UniProt P29372), the “log2 ratio” value is 1.66 (active).

With GDI2 C202 (UniProt P50395), the “log2 ratio” value is -0.0158 (inactive).

For the target GYS1 C699 (UniProt P13807), the “log2 ratio” value is 0.526 (inactive).

For VDAC2 C210 (UniProt P45880), the “log2 ratio” value was 1.39 (active).

Turning to IDH3A C359 (UniProt P50213), the “log2 ratio” value is 1.05 (active).

Regarding RANBP2 C1296 (UniProt P49792), the “log2 ratio” value was 0.543 (inactive).

For the target HNRNPA1 C175 (UniProt P09651), the “log2 ratio” value was -0.128 (inactive).

As to HNRNPF C290 (UniProt P52597), the “log2 ratio” value is 0.0362 (inactive).

With TTK C322 (UniProt P33981), the “log2 ratio” value was 1.29 (active).

Turning to PRKAR2A C128 (UniProt P13861), the “log2 ratio” value is 0.00919 (inactive).

With SP1 C604 (UniProt P08047), the “log2 ratio” value is -0.0454 (inactive).

Turning to HSP90AB1 C521 (UniProt P08238), the “log2 ratio” value was 0.298 (inactive).

TMPO C570 (UniProt P42166): the “log2 ratio” value is 1.16 (active).

On to MTHFD2 C145 (UniProt P13995), for which the “log2 ratio” value is 0.057 (inactive).
